From PubChem BioAssay (Tox21)
Inconclusive results are not listed. Calls of active or inactive are those of the source. Unless noted, the call rests on the fitted dose curve; in most records, active means well fitted curve in the direction sought with a large enough effect in the repeat runs; inconclusive means weak or mixed curves; inactive means no such curve, though single readings can be large; an effect the other way counts as inactive or inconclusive.

tested on: not listed separately; assay: qHTS assay for identifying genotoxic compounds that show differential cytotoxicity against isogenic chicken DT40 cell lines with known DNA damage response pathways - Rad54/Ku70 mutant cell line (AID 743015); details: DT40 Rad54/Ku70 mutant viability, CellTiter-Glo, 40 h; series mostly up to 66.8 µM; activity change, negative = cytotoxicity: at the top concentration; further: nearly all actives have a fitted effect of over 60% in size; further: potency means the concentration at half of the fitted maximal effect
On the % scale 0 is the no-effect control and ±100 the full control effect.

Structure (SMILES)	Potency	activity change, negative = cytotoxicity
CCCCC(CC)CCC(CC(C)C)OS(=O)(=O)O (stereo unspecified)	inactive	
C=C(C)C(=O)OCCCC		-2.65% [at 95.1 µM] (inactive)
CC(C)C(C)C		8.34% (inactive)
CC(=O)Oc1ccc(C(C)=O)cc1		-0.71% [at 95.1 µM] (inactive)
CCCCCCCCC1CO1 (stereo unspecified)		6.66% [at 95.1 µM] (inactive)
CC(C)c1cc(C(C)C)cc(C(C)C)c1		5.33% (inactive)
C=CC(=O)OCC[N+](C)(C)C		-9.43% [at 95.1 µM] (inactive)
CN(C)c1cc(NC(=O)CNC(C)(C)C)c(O)c2c1C[C@H]1C[C@H]3[C@H](N(C)C)C(=O)C(C(N)=O)=C(O)[C@@]3(O)C(=O)C1=C2O		-19% (inactive)
CC1(C)C(=O)C(C)(C)C1=O		-5.39% (inactive)
CCCCCC(CC)OC(=O)CCCOc1ccc(Cl)cc1Cl (stereo unspecified)		-0.617% (inactive)
Cc1ccc2ccccc2n1		-5.08% (inactive)
C=CCON/C(CCC)=C1\C(=O)CC(C)(C)C(C(=O)OC)=C1O		5.27% (inactive)
CCCCCCC(O)CO (stereo unspecified)		-1.5% (inactive)
Cc1ccc(O)c([N+](=O)[O-])c1		-0.0347% [at 95.1 µM] (inactive)
CCCCCC(=O)CC		6.93% [at 95.1 µM] (inactive)
O=C1c2ccccc2C(=O)N1CO		4.13% [at 95.1 µM] (inactive)
CN(C)CCC[C@@]1(c2ccc(F)cc2)OCc2cc(C#N)ccc21		2.55% (inactive)

Structure (SMILES)	Potency	activity change, negative = cytotoxicity
CC(C)C[P+](C)(CC(C)C)CC(C)C		-3.4% [at 95.1 µM] (inactive)
C=COCCCCO		-5.5% (inactive)
O=C(O)Cc1c(Cl)ccc(Cl)c1Cl		8.78% (inactive)
CC(O)C(CO)C(C)O (stereo unspecified)		-11% [at 95.1 µM] (inactive)
CCOC(=O)CC		21.3% (inactive)
O=C1CC2(CCCC2)CC(=O)N1CCNCC1COc2ccccc2O1 (stereo unspecified)	26.6 µM (active)	
CCC(=O)OCCOc1ccccc1		-7.43% (inactive)
CC1=C(O)C(=O)CO1		-6.06% (inactive)
CC[N+](C)(CC)CC		8.6% (inactive)
O=C(OOC(=O)c1ccccc1)c1ccccc1		13.2% (inactive)
CCCCC(CC)COC(=O)CC#N (stereo unspecified)		4.24% (inactive)
Cc1nc2ccc(Cl)cc2[nH]1		-0.722% (inactive)
COC(C)(C)CC(C)=O	61.1 µM (active)	
CC(=O)Nc1ccc(OCCOCCOc2ccc(NC(C)=O)cc2)cc1		3.87% (inactive)
CCCC(=O)CC		9.02% [at 95.1 µM] (inactive)
N#CC1(N)CCCCC1		-2.38% [at 95.1 µM] (inactive)

tested on: not listed separately; assay: qHTS assay to identify small molecule antagonists of the androgen receptor (AR) signaling pathway - cell viability counter screen (AID 743033; further: nearly all actives have a fitted effect of over 45% in size); details: AR-bla HEK293 viability, CellTiter-Glo luminescence, 16 h; series mostly up to 58.5 µM; activity change, negative = cytotoxicity: at the top concentration

Structure (SMILES)	activity change, negative = cytotoxicity	outcome
CC(=O)OCC(=O)[C@@]1(O)CC[C@H]2[C@@H]3CCC4=CC(=O)C=C[C@]4(C)[C@H]3[C@@H](O)C[C@@]21C	-5.56% (inactive)	
CCCCC(CC)CCC(CC(C)C)OS(=O)(=O)O (stereo unspecified)		inactive
CC(C)C(C)C	0.621% (inactive)	
CC(=O)Oc1ccc(C(C)=O)cc1	5.83% [at 78.9 µM] (inactive)	
CCCCCCCCC1CO1 (stereo unspecified)	2.71% [at 78.9 µM] (inactive)	
CC(C)c1cc(C(C)C)cc(C(C)C)c1	0.273% (inactive)	
CN(C)c1cc(NC(=O)CNC(C)(C)C)c(O)c2c1C[C@H]1C[C@H]3[C@H](N(C)C)C(=O)C(C(N)=O)=C(O)[C@@]3(O)C(=O)C1=C2O	1.14% (inactive)	
CC1(C)C(=O)C(C)(C)C1=O	5.83% (inactive)	
CCCCCC(CC)OC(=O)CCCOc1ccc(Cl)cc1Cl (stereo unspecified)	-1.47% (inactive)	
Cc1ccc2ccccc2n1	1.61% (inactive)	
C=CCON/C(CCC)=C1\C(=O)CC(C)(C)C(C(=O)OC)=C1O	1.81% (inactive)	
CCCCCCC(O)CO (stereo unspecified)	0.896% (inactive)	
Cc1ccc(O)c([N+](=O)[O-])c1	-2.67% [at 78.9 µM] (inactive)	
CCCCCC(=O)CC	8.16% [at 78.9 µM] (inactive)	
O=C1c2ccccc2C(=O)N1CO	0.611% [at 78.9 µM] (inactive)	
CN(C)CCC[C@@]1(c2ccc(F)cc2)OCc2cc(C#N)ccc21	11.1% (inactive)	
CC(C)C[P+](C)(CC(C)C)CC(C)C	-1.38% [at 78.9 µM] (inactive)	
O=C(O)Cc1c(Cl)ccc(Cl)c1Cl	-0.601% (inactive)	
CC(O)C(CO)C(C)O (stereo unspecified)	1.75% [at 78.9 µM] (inactive)	
CCOC(=O)CC	4.32% (inactive)	
CC1=C(O)C(=O)CO1	10.8% (inactive)	
CC[N+](C)(CC)CC	2.44% (inactive)	
O=C(OOC(=O)c1ccccc1)c1ccccc1	3.96% (inactive)	
CCCCC(CC)COC(=O)CC#N (stereo unspecified)	0.604% (inactive)	
O=S(=O)(O)c1cc(I)c(O)c2ncccc12	-6.62% (inactive)	
Cc1nc2ccc(Cl)cc2[nH]1	-20.5% (inactive)	
CC(=O)Nc1ccc(OCCOCCOc2ccc(NC(C)=O)cc2)cc1	-1.49% (inactive)	
CCCC(=O)CC	2.12% [at 78.9 µM] (inactive)	

biological target: Androgen receptor (Homo sapiens) (UniProt P10275); assay: qHTS assay to identify small molecule antagonists of the androgen receptor (AR) signaling pathway (AID 743035; active means well fitted inhibition curve with a large enough effect in the signal ratio in the repeat runs, not every such curve was filed as active; the % refers to the signal ratio); details: HEK293 AR-UAS-bla, R1881-stimulated, beta-lactamase FRET, 16 h; series mostly up to 58.5 µM; activity change, negative = inhibition: at the top concentration
Sequence (P10275 whole entry, looked up): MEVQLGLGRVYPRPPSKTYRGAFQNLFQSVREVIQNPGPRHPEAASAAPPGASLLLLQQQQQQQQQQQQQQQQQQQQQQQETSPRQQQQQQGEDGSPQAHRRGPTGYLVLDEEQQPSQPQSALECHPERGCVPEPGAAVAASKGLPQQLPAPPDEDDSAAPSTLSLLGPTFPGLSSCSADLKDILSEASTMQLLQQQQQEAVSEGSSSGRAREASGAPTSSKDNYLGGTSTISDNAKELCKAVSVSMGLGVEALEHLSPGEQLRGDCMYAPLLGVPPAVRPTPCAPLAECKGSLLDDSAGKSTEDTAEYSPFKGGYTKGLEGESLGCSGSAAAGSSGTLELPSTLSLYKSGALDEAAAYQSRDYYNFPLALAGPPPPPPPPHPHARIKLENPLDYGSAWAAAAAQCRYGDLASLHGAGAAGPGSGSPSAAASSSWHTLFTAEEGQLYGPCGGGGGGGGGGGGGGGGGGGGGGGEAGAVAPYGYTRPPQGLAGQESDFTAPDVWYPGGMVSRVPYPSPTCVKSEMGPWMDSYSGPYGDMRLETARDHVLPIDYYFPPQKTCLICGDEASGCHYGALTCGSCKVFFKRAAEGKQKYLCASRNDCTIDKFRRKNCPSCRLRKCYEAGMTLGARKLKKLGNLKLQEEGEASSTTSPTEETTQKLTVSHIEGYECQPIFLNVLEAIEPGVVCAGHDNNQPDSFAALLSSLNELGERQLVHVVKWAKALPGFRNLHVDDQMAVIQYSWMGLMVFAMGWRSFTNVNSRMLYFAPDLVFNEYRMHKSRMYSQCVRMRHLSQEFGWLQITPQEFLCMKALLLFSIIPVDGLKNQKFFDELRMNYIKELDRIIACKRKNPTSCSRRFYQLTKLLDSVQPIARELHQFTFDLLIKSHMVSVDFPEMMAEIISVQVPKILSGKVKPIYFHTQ
Procedure, shortened: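 Steps: seed AR-UAS-bla GripTite HEK293 cells, incubate 4 h at 37C; pin in test compound, then add agonist R1881; incubate 16 h at 37C; add LiveBLAzer B/G FRET substrate, 2 h at room temperature; read fluorescence.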

Structure (SMILES)	activity change, negative = inhibition
C=C(C)C(=O)OCCCC	18.1% [at 78.9 µM] (inactive)
CCCCCCCCC1CO1 (stereo unspecified)	-10.7% [at 78.9 µM] (inactive)
CN(C)c1cc(NC(=O)CNC(C)(C)C)c(O)c2c1C[C@H]1C[C@H]3[C@H](N(C)C)C(=O)C(C(N)=O)=C(O)[C@@]3(O)C(=O)C1=C2O	-0.38% (inactive)
CC1(C)C(=O)C(C)(C)C1=O	11.7% (inactive)
O=C1c2ccccc2C(=O)N1CO	0.686% [at 78.9 µM] (inactive)
CC(O)C(CO)C(C)O (stereo unspecified)	-17.8% [at 78.9 µM] (inactive)
COC(C)(C)CC(C)=O	9.68% (inactive)

biological target: Androgen receptor (Homo sapiens) (UniProt P10275); assay: qHTS assay to identify small molecule agonists of the androgen receptor (AR) signaling pathway using the MDA cell line (AID 743040; further: nearly all actives have a fitted effect of over 20% in size); details: MDA-kb2 AR-luc cells, MMTV luciferase, 16 h, active compounds read high; series mostly up to 70.3 µM; activity change: at the top concentration
Procedure, shortened: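 Cell-based luciferase reporter: MDA-kb2, MMTV promoter (AR + GR response elements). 16 h compound exposure at 37C; ONE-Glo, 30 min RT, luminescence.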

Structure (SMILES)	activity change
CCCCCCCCC1CO1 (stereo unspecified)	1.22% [at 95 µM] (inactive)
CN(C)c1cc(NC(=O)CNC(C)(C)C)c(O)c2c1C[C@H]1C[C@H]3[C@H](N(C)C)C(=O)C(C(N)=O)=C(O)[C@@]3(O)C(=O)C1=C2O	-0.212% (inactive)
CC1(C)C(=O)C(C)(C)C1=O	1.79% (inactive)
O=C1c2ccccc2C(=O)N1CO	1.35% [at 95 µM] (inactive)
CC(O)C(CO)C(C)O (stereo unspecified)	0.587% [at 95 µM] (inactive)
COC(C)(C)CC(C)=O	3.9% (inactive)

tested on: not listed separately; assay: qHTS assay to identify small molecule antagonists of the androgen receptor (AR) signaling pathway using the MDA cell line - cell viability counter screen (AID 743041; further: nearly all actives have a fitted effect of over 45% in size); details: MDA-kb2 viability, CellTiter-Fluor, 16 h, cells co-treated with R1881 androgen agonist; series mostly up to 70.3 µM; viability change, negative = cytotoxic: at the top concentration
Procedure, shortened: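 In this qHTS counter assay, fluorescence intensity after CellTiter-Fluor addition indicated viability of MDA-kb2 AR-luc cells given compounds and R1881 for 16 h at 37C.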

Structure (SMILES)	viability change, negative = cytotoxic	outcome
CC(=O)OCC(=O)[C@@]1(O)CC[C@H]2[C@@H]3CCC4=CC(=O)C=C[C@]4(C)[C@H]3[C@@H](O)C[C@@]21C	-2.96% (inactive)	
CCCCC(CC)CCC(CC(C)C)OS(=O)(=O)O (stereo unspecified)		inactive
CC(=O)Oc1ccc(C(C)=O)cc1	-5.75% [at 95 µM] (inactive)	
CCCCCCCCC1CO1 (stereo unspecified)	4.89% [at 95 µM] (inactive)	
CC(C)c1cc(C(C)C)cc(C(C)C)c1	6.82% (inactive)	
C=CC(=O)OCC[N+](C)(C)C	2.85% [at 95 µM] (inactive)	
CC1(C)C(=O)C(C)(C)C1=O	-1.32% (inactive)	
CCCCCC(CC)OC(=O)CCCOc1ccc(Cl)cc1Cl (stereo unspecified)	-0.824% (inactive)	
Cc1ccc2ccccc2n1	12.5% (inactive)	
C=CCON/C(CCC)=C1\C(=O)CC(C)(C)C(C(=O)OC)=C1O	4.31% (inactive)	
CCCCCCC(O)CO (stereo unspecified)	9.24% (inactive)	
Cc1ccc(O)c([N+](=O)[O-])c1	-2.36% [at 95 µM] (inactive)	
CN(C)CCC[C@@]1(c2ccc(F)cc2)OCc2cc(C#N)ccc21	-12.5% (inactive)	
CC(C)C[P+](C)(CC(C)C)CC(C)C	-2.66% [at 95 µM] (inactive)	
C=COCCCCO	5.55% (inactive)	
O=C(O)Cc1c(Cl)ccc(Cl)c1Cl	2.51% (inactive)	
CC(O)C(CO)C(C)O (stereo unspecified)	3.88% [at 95 µM] (inactive)	
CCOC(=O)CC	5.6% (inactive)	
CCC(=O)OCCOc1ccccc1	-19% (inactive)	
CC1=C(O)C(=O)CO1	1.14% (inactive)	
CC[N+](C)(CC)CC	-1.27% (inactive)	
O=C(OOC(=O)c1ccccc1)c1ccccc1	28.7% (inactive)	
Cc1nc2ccc(Cl)cc2[nH]1	-2.24% (inactive)	
COC(C)(C)CC(C)=O	0.547% (inactive)	
CC(=O)Nc1ccc(OCCOCCOc2ccc(NC(C)=O)cc2)cc1	5.9% (inactive)	
CCCC(=O)CC	12.8% [at 95 µM] (inactive)	
N#CC1(N)CCCCC1	-3.31% [at 95 µM] (inactive)	
